# “And” between values parts separate entries of the source, which are not always exact repeats. Equal entries are not always repeated. Records with an inconclusive call do not appear. Where a structure was tested more than once in an assay, its records may differ in their call. The source made the active and inactive calls. The calls were made as follows, unless noted: active = hit-call score of the fitted dose curve at least 0.9, where 1 is the maximum; inactive = score below 0.9.
# Assays:
# [1] = read-out: Monokine induced gamma interferon (MIG), CXCL9 (gene 4283); test: BSK_SAg_MIG: BioMAP Diversity Plus: SAg Assay for Monokine induced gamma interferon (MIG) Biomarker Activity (AID 2283092); conditions: primary human HUVEC with PBMC; actives raise or lower the signal
# Procedure, shortened: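 ELISA readout of MIG/CXCL9; primary human umbilical vein endothelial cells co-cultured with peripheral blood mononuclear cells; 24 h post-dose; gain/loss fit vs DMSO baseline.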
# [2] = BSK_SAg_PBMCCytotoxicity: PBMC Cytotoxicity Assessment in the BioMAP Diversity Plus: SAg Assay (AID 2283093); conditions: primary human HUVEC with PBMC;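 also: PBMC viability measured as Alamar Blue reduction fluorescence at 546/580 nm; fitted both ways against DMSO so a hit may be loss or gain of signal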;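 as to AC50: PBMC superantigen activated with SEB plus TSST-1 one hour after compound addition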
# Procedure, shortened: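 Alamar Blue reduction (6 h, ex/em 546/580 nm) read after 90 h culture of PBMC pre-dosed 1 h then stimulated with SEB plus TSST-1, 20 ng/mL each. Gain or loss of signal fitted relative to DMSO.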
# [3] = read-out: Interleukin-8 (IL8), CXCL8 (gene 3576); test: BSK_SAg_IL8: BioMAP Diversity Plus: SAg Assay for Interleukin-8 (IL8) Biomarker Activity (AID 2283094); conditions: primary human HUVEC with PBMC; actives raise or lower the signal
# Procedure, shortened: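 Primary human endothelial cells with PBMC, exposed 24 h; IL-8 determined by ELISA, analysed bidirectionally relative to DMSO.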
# [4] = BSK_SAg_Proliferation: Cell Proliferation Assessment in the BioMAP Diversity Plus: SAg Assay (AID 2283095); conditions: primary human HUVEC with PBMC;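 also: relative cell number as total protein by SRB absorbance in sub-confluent culture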
# Procedure, shortened: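 A human primary co-culture of umbilical vein endothelium and blood mononuclear cells receives compound; relative cell number is quantified at 96 h by SRB staining and 560 nm absorbance, with DMSO-referenced bidirectional curve fitting.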
# [5] = BSK_SAg_SRB: Viability Assessment in the BioMAP Diversity Plus: SAg Assay (AID 2283096); conditions: primary human HUVEC with PBMC;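 also: cells read one day after compound addition; hits may be either gain or loss of signal compared with DMSO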
# Procedure, shortened: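 SRB absorbance at 560 nm served as the viability read-out. Cells (HUVEC plus peripheral blood mononuclear cells) were TCA-fixed and stained 24 h post-dosing; activity fitted in both directions against DMSO controls.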
# [6] = biological target: human CYP19A1, CYP19A1 (gene 1588) (UniProt P11511); test: NVS_ADME_hCYP19A1: NovaScreen (NVS) CYP450-related Enzyme Activity (ADME) Assay for human CYP19A1 (AID 2283098; active = hit-call score of the fitted dose curve at least 0.9, where 1 is the maximum;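 as to AC50: potency for inhibitors seen as loss of fluorescent enzyme signal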)
# Sequence of human CYP19A1, CYP19A1 (gene 1588) (P11511 whole entry, looked up): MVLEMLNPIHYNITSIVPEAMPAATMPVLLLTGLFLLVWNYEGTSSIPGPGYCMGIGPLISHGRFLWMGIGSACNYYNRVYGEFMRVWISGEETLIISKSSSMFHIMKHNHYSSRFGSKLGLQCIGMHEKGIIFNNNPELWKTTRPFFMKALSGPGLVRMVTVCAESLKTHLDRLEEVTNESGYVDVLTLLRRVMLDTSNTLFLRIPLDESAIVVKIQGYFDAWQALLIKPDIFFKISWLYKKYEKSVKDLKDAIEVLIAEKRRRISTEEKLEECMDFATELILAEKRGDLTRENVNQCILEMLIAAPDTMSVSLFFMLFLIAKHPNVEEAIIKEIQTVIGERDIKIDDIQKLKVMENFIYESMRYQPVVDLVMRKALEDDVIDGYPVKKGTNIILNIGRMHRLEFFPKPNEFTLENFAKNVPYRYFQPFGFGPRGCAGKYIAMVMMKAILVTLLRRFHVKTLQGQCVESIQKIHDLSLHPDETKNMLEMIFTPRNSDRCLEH
# Procedure, shortened: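 Primary testing was in duplicate at a single 10 uM concentration, with actives followed up in concentration-response series. Fluorescence read-out of recombinant enzyme activity at 0.5 h, cell-free. Acetonitrile was the negative-control baseline.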
# [7] = biological target: human CYP2B6, CYP2B6 (gene 1555) (UniProt P20813); test: NVS_ADME_hCYP2B6: NovaScreen (NVS) CYP450-related Enzyme Activity (ADME) Assay for human CYP2B6 (AID 2283101; active = hit-call score of the fitted dose curve at least 0.9, where 1 is the maximum)
# Sequence of human CYP2B6, CYP2B6 (gene 1555) (P20813 whole entry, looked up): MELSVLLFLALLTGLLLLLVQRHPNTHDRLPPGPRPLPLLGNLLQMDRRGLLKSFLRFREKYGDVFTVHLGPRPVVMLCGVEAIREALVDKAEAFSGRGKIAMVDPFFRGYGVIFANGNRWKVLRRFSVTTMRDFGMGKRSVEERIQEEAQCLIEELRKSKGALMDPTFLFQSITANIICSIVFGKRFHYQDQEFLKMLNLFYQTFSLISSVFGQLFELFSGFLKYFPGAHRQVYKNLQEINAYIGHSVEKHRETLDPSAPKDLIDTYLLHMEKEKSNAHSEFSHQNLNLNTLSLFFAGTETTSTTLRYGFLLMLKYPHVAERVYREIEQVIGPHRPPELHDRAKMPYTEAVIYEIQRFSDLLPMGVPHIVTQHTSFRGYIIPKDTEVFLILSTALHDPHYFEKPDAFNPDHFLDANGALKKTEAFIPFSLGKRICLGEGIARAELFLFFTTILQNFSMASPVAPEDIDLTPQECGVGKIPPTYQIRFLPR
# Procedure, shortened: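 Fluorescence-based enzyme activity of recombinant human CYP2B6, measured 1 h post-dose against acetonitrile vehicle baseline. Screened at a single concentration of 10 uM in duplicate before concentration-response follow-up.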
# [8] = biological target: Cytochrome P450 2C18 (Homo sapiens) (UniProt P33260); test: NVS_ADME_hCYP2C18: NovaScreen (NVS) CYP450-related Enzyme Activity (ADME) Assay for human CYP2C18 (AID 2283103)
# Sequence of Cytochrome P450 2C18 (Homo sapiens) (P33260 whole entry, looked up): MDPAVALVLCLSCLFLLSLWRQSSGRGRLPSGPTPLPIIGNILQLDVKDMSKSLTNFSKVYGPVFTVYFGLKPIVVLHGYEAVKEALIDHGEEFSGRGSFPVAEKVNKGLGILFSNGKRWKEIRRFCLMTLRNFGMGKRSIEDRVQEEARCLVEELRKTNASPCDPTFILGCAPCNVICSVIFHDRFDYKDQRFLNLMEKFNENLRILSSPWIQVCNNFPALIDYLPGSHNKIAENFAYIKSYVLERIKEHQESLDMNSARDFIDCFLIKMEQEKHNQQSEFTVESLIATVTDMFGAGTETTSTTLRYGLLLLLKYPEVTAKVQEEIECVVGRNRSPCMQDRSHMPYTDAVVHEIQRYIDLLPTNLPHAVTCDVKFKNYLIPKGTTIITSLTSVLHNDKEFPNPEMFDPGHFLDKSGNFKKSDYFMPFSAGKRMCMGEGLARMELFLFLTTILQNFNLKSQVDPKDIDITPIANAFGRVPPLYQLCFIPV
# Procedure, shortened: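 Enzyme activity measured by fluorescence 0.5 h after compound addition, using recombinant CYP2C18 and a specific substrate. Actives from duplicate 10 uM screening were retested in concentration series (top 20 uM); acetonitrile served as negative baseline.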
# [9] = biological target: human CYP2C8, CYP2C8 (gene 1558) (UniProt P10632); test: NVS_ADME_hCYP2C8: NovaScreen (NVS) CYP450-related Enzyme Activity (ADME) Assay for human CYP2C8 (AID 2283104)
# Sequence of human CYP2C8, CYP2C8 (gene 1558) (P10632 whole entry, looked up): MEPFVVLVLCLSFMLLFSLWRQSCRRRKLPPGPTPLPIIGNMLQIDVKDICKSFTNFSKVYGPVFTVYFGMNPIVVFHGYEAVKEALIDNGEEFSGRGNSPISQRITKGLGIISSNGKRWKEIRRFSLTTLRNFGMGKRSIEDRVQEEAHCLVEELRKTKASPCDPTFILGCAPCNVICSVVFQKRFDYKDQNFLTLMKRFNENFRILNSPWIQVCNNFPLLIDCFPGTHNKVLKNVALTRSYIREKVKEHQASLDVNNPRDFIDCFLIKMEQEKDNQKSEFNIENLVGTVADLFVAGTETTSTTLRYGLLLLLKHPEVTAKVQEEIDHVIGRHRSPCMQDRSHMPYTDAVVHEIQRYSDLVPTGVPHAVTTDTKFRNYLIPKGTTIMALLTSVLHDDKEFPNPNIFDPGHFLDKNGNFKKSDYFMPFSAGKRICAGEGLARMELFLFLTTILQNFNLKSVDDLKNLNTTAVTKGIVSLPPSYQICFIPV
# Procedure, shortened: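 Fluorescence readout of substrate turnover by recombinant CYP2C8 after 0.5 h, baseline acetonitrile. Single-concentration duplicate screen at 10 uM preceded singleton concentration series (max 20 uM) for compounds passing the inhibition threshold.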
# [10] = biological target: human CYP2J2, CYP2J2 (gene 1573) (UniProt P51589); test: NVS_ADME_hCYP2J2: NovaScreen (NVS) CYP450-related Enzyme Activity (ADME) Assay for human CYP2J2 (AID 2283106; active = hit-call score of the fitted dose curve at least 0.9, where 1 is the maximum)
# Sequence of human CYP2J2, CYP2J2 (gene 1573) (P51589 whole entry, looked up): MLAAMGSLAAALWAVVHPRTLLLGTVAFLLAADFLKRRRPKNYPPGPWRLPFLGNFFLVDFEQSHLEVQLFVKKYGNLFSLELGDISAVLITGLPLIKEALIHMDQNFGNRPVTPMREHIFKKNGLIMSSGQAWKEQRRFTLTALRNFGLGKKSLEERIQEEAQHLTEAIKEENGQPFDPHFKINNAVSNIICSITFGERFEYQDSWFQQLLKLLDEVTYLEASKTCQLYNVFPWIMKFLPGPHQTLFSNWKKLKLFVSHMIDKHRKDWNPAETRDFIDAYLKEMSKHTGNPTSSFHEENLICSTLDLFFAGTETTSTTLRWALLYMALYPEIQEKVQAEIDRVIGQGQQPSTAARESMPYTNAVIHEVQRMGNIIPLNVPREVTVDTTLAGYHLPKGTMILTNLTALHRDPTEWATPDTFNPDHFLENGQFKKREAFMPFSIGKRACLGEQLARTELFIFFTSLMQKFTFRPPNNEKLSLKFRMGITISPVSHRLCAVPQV
# Procedure, shortened: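 Chemicals were first tested at 10 uM in duplicate, and hits meeting criteria such as 30% inhibition were run in singleton concentration series with a 20 uM top concentration. Enzyme activity of recombinant CYP2J2 was measured by fluorescence after 1 h, relative to acetonitrile.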
# [11] = biological target: human CYP2C9, CYP2C9 (gene 1559) (UniProt P11712); test: NVS_ADME_hCYP2C9: NovaScreen (NVS) CYP450-related Enzyme Activity (ADME) Assay for human CYP2C9 (AID 2283108; active = hit-call score of the fitted dose curve at least 0.9, where 1 is the maximum)
# Sequence of human CYP2C9, CYP2C9 (gene 1559) (P11712 whole entry, looked up): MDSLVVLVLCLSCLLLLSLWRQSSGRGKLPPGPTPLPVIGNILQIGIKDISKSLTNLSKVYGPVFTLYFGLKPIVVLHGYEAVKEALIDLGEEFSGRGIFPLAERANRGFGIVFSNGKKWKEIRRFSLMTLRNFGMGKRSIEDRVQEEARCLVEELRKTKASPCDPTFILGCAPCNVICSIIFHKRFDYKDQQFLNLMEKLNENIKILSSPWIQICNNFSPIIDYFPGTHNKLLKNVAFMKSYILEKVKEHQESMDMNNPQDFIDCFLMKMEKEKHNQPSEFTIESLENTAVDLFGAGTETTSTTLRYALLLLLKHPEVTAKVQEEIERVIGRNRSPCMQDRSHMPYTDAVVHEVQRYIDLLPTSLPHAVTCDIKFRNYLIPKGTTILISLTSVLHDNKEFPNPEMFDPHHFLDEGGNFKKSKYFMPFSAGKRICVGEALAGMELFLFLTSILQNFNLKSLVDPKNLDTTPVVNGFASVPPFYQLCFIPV
# Procedure, shortened: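 Fluorescence readout of CYP2C9 activity (SF9-expressed human enzyme) at 0.75 h. The primary screen used 10 uM in duplicate, with concentration-response follow-up for actives; acetonitrile was the negative control.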
# [12] = biological target: Cytochrome P450 2C19 (Homo sapiens) (UniProt P33261); test: NVS_ADME_hCYP2C19: NovaScreen (NVS) CYP450-related Enzyme Activity (ADME) Assay for human CYP2C19 (AID 2283113; active = hit-call score of the fitted dose curve at least 0.9, where 1 is the maximum;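 also: potency for inhibition seen as loss of fluorescent signal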)
# Procedure, shortened: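 Recombinant insect-cell-expressed enzyme, fluorescent substrate, 1 h after chemical addition, fluorescence intensity. Baseline = acetonitrile vehicle; activity scored as signal loss. Primary HTS single concentration 10 uM, duplicate; actives retested in concentration series.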
# [13] = biological target: rat CYP2A2, Cyp2a2 (gene 24895) (UniProt P15149); test: NVS_ADME_rCYP2A2: NovaScreen (NVS) CYP450-related Enzyme Activity (ADME) Assay for rat CYP2A2 (AID 2283116; active = hit-call score of the fitted dose curve at least 0.9, where 1 is the maximum)
# Sequence of rat CYP2A2, Cyp2a2 (gene 24895) (P15149 whole entry, looked up): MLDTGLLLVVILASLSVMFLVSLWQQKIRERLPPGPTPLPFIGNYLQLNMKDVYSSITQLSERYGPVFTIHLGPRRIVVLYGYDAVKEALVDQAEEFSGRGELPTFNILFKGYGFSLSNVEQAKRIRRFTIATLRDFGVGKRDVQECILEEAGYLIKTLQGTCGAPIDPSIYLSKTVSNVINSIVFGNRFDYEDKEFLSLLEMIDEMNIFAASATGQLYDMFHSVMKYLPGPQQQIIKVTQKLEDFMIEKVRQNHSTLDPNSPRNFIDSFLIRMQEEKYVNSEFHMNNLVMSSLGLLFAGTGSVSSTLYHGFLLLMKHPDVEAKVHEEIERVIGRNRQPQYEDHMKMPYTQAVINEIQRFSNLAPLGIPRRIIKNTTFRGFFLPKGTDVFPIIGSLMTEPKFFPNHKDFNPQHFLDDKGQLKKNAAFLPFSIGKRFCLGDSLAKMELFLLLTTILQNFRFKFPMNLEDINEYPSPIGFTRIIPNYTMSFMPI
# Procedure, shortened: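 Compounds first tested in duplicate at 10 uM, then in singleton concentration series up to 20 uM when over threshold. Activity of the recombinant enzyme read by fluorescence at 0.2 h, normalised to acetonitrile vehicle.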
# [14] = tested on: rat CYP2B1, gene 24300; test: NVS_ADME_rCYP2B1: NovaScreen (NVS) CYP450-related Enzyme Activity (ADME) Assay for rat CYP2B1 (AID 2283117; active = hit-call score of the fitted dose curve at least 0.9, where 1 is the maximum)
# Procedure, shortened: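 Cell-free fluorescence enzyme assay, recombinant rat CYP2B1, 0.75 h after dosing. Single-concentration duplicates at 10 uM preceded concentration series (max 20 uM) for actives; acetonitrile as negative-control baseline.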
# [15] = biological target: human CYP2A6, CYP2A6 (gene 1548) (UniProt P11509); test: NVS_ADME_hCYP2A6: NovaScreen (NVS) CYP450-related Enzyme Activity (ADME) Assay for human CYP2A6 (AID 2283099; active = hit-call score of the fitted dose curve at least 0.9, where 1 is the maximum)
# Sequence of human CYP2A6, CYP2A6 (gene 1548) (P11509 whole entry, looked up): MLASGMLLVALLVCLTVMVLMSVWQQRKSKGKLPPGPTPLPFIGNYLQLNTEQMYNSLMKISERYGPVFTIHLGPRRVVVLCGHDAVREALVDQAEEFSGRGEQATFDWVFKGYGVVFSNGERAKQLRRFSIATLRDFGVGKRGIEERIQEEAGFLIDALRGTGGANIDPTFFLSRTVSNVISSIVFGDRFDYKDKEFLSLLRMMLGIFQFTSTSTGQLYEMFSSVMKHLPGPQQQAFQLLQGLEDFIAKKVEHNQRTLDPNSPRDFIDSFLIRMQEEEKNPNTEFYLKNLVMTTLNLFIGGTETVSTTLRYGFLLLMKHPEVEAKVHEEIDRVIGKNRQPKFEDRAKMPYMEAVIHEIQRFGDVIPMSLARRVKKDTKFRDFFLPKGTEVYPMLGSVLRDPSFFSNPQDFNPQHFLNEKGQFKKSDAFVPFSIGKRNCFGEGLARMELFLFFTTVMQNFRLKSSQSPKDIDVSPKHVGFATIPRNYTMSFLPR
# Procedure, shortened: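 Insect-cell-expressed human CYP2A6 enzyme activity measured by fluorescence intensity 0.5 hour post-dosing. Compounds screened at 10 uM in duplicate, then hits tested singly in concentration series (max 20 uM); acetonitrile baseline.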
# [16] = biological target: human CYP1A2, CYP1A2 (gene 1544) (UniProt P05177); test: NVS_ADME_hCYP1A2: NovaScreen (NVS) CYP450-related Enzyme Activity (ADME) Assay for human CYP1A2 (AID 2283102; active = hit-call score of the fitted dose curve at least 0.9, where 1 is the maximum;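 as to AC50: potency for inhibition since loss of fluorescence marks reduced CYP1A2 activity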)
# Sequence of human CYP1A2, CYP1A2 (gene 1544) (P05177 whole entry, looked up): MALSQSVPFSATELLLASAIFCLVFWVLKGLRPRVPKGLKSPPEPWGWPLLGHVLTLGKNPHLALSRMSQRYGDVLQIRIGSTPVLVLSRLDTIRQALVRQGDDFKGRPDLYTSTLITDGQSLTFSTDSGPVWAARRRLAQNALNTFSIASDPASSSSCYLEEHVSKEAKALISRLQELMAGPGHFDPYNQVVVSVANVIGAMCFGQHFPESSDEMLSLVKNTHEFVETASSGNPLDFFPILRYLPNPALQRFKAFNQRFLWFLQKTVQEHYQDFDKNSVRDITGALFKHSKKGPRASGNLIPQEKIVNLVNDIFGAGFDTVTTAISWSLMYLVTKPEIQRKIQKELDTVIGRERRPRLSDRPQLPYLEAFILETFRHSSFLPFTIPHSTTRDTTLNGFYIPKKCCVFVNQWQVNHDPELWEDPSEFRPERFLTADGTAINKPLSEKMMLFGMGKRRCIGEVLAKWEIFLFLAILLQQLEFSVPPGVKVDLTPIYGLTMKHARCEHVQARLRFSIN
# Procedure, shortened: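 Fluorescence-intensity enzyme activity read-out, taken 0.5 h post-dosing, using insect-cell-derived recombinant CYP1A2 and specific fluorescent substrate. Acetonitrile served as negative control/baseline. Single-concentration duplicate screen at 10 uM, then concentration-response follow-up.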
# [17] = biological target: human CYP2D6, CYP2D6 (gene 1565) (UniProt P10635); test: NVS_ADME_hCYP2D6: NovaScreen (NVS) CYP450-related Enzyme Activity (ADME) Assay for human CYP2D6 (AID 2283107; active = hit-call score of the fitted dose curve at least 0.9, where 1 is the maximum)
# Procedure, shortened: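 Fluorescence intensity read 1 h post-dosing; insect-cell-expressed recombinant protein with fluorogenic substrate, no cells. Activity is scored as signal loss relative to acetonitrile baseline, first at a single 10 uM concentration in duplicate, then as concentration series for confirmed actives.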
# [18] = biological target: rat CYP1A2, Cyp1a2 (gene 24297) (UniProt P04799); test: NVS_ADME_rCYP1A2: NovaScreen (NVS) CYP450-related Enzyme Activity (ADME) Assay for rat CYP1A2 (AID 2283115; active = hit-call score of the fitted dose curve at least 0.9, where 1 is the maximum)
# Sequence of rat CYP1A2, Cyp1a2 (gene 24297) (P04799 whole entry, looked up): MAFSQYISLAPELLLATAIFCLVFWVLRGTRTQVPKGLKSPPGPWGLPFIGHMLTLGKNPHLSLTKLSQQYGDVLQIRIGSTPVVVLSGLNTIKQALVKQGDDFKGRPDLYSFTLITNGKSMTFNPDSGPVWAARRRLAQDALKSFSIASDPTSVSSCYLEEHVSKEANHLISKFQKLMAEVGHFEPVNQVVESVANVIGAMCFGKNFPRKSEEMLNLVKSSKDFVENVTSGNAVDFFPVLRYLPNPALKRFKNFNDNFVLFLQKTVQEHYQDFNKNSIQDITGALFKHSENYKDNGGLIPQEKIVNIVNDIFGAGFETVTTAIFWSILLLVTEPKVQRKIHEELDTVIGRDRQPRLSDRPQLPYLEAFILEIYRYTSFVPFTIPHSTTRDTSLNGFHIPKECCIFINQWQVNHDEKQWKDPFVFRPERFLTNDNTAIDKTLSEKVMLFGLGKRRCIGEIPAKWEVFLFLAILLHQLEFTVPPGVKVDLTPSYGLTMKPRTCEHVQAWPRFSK
# Procedure, shortened: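 Primary testing ran in duplicate at 10 uM, with actives re-tested across concentration series. Fluorescence intensity from substrate turnover by recombinant protein, measured 1 hour post-dosing, with signal loss scored against acetonitrile vehicle.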
# [19] = biological target: Cytochrome P450 3A4 (Homo sapiens) (UniProt P08684); test: NVS_ADME_hCYP3A4: NovaScreen (NVS) CYP450-related Enzyme Activity (ADME) Assay for human CYP3A4 (AID 2283110; active = hit-call score of the fitted dose curve at least 0.9, where 1 is the maximum)
# Procedure, shortened: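 Compounds screened in duplicate at 10 uM, with follow-up concentration-response for actives, against insect-cell-expressed recombinant enzyme. Activity read by fluorescence 0.33 h after dosing; loss of signal versus acetonitrile control indicates inhibition.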
# [20] = biological target: human CYP4F12, CYP4F12 (gene 66002) (UniProt Q9HCS2); test: NVS_ADME_hCYP4F12: NovaScreen (NVS) CYP450-related Enzyme Activity (ADME) Assay for human CYP4F12 (AID 2283111; active = hit-call score of the fitted dose curve at least 0.9, where 1 is the maximum)
# Procedure, shortened: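 Recombinant enzyme with a fluorescent substrate, signal read at 0.5 h post-dose; activity loss analysed relative to acetonitrile. Compounds first run in duplicate at 10 uM, with follow-up concentration-response testing of actives.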
compound,measurement,setting,value
CC1COC(Cn2cncn2)(c2ccc(Oc3ccc(Cl)cc3)cc2Cl)O1 (stereo unspecified),AC50,[1],31.3 µM (active)
same,AC50,[2],33.2 µM (active)
same,AC50,[3],15.8 µM (active)
same,AC50,[4],14.7 µM (active)
same,AC50,[5],29.6 µM (active)
same,AC50,[6],706 nM (active)
same,AC50,[7],1.71 µM (active)
same,AC50,[8],1.07 µM (active)
same,AC50,[9],2.74 µM (active)
same,AC50,[10],438 nM (active)
same,AC50,[11],1.34 µM (active)
same,AC50,[12],25.8 nM (active)
same,AC50,[13],127 nM (active)
same,AC50,[14],552 nM (active)
CCNc1nc(Cl)nc(NCC)n1,outcome,[1],inactive
same,outcome,[2],inactive
same,outcome,[3],inactive
same,outcome,[4],inactive
same,outcome,[5],inactive
same,AC50,[10],200 nM (active)
CC(Oc1ccc(Cl)cc1Cl)C(=O)O (stereo unspecified),outcome,[1],inactive
same,outcome,[3],inactive
same,outcome,[4],inactive
same,outcome,[5],inactive
CCCCNC(=O)n1c(NC(=O)OC)nc2ccccc21,outcome,[1],inactive
same,outcome,[3],inactive
same,AC50,[4],6.25 µM (active)
same,AC50,[5],12.3 µM (active)
CCOP(=S)(OCC)SCn1c(=O)oc2cc(Cl)ccc21,outcome,[1],inactive
same,outcome,[2],inactive
same,AC50,[3],26.8 µM (active)
same,AC50,[4],29 µM (active)
same,AC50,[5],31.9 µM (active)
same,outcome,[6],inactive
same,AC50,[15],683 nM (active)
same,AC50,[7],1.25 µM (active)
same,AC50,[16],2 µM (active)
same,AC50,[8],1.46 µM (active)
same,outcome,[10],inactive
same,AC50,[17],2.8 µM (active)
same,AC50,[11],1.8 µM (active)
same,AC50,[12],215 nM (active)
same,outcome,[18],inactive
same,AC50,[13],10000 nM (active)
same,AC50,[14],708 nM (active)
CNC(=O)ON=CC(C)(C)SC,outcome,[1],inactive
same,outcome,[2],inactive
same,outcome,[3],inactive
same,outcome,[4],inactive
same,outcome,[5],inactive
COc1ccc(C(c2ccc(OC)cc2)C(Cl)(Cl)Cl)cc1,AC50,[1],30.7 µM (active)
same,AC50,[3],11.9 µM (active)
same,AC50,[4],12 µM (active)
same,AC50,[5],14.9 µM (active)
same,AC50,[6],3760 nM (active)
same,outcome,[6],inactive
same,AC50,[8],4.6 µM (active)
same,outcome,[9],inactive
same,AC50,[11],10 µM (active)
same,outcome,[19],inactive
same,outcome,[20],inactive
same,AC50,[12],7000 nM (active)
same,outcome,[13],inactive
same,outcome,[14],inactive
CCOc1cc(Oc2ccc(C(F)(F)F)cc2Cl)ccc1[N+](=O)[O-],outcome,[1],inactive
same,AC50,[3],12.5 µM (active)
same,AC50,[4],18.5 µM (active)
same,AC50,[5],13.3 µM (active)
CC(C)C1(C)N=C(c2nc3ccccc3cc2C(=O)O)NC1=O (stereo unspecified),outcome,[1],inactive
same,outcome,[3],inactive
same,outcome,[4],inactive
same,outcome,[5],inactive
Cc1c(F)c(F)c(COC(=O)C2C(/C=C(\Cl)C(F)(F)F)C2(C)C)c(F)c1F (stereo unspecified),outcome,[1],inactive
same,outcome,[3],inactive
same,AC50,[4],26.6 µM (active)
same,AC50,[5],25.9 µM (active)
CCCCNC(=O)OCC#CI,AC50,[1],35.1 µM (active) and 36.5 µM (active)
same,AC50,[3],22.1 µM (active) and 14.7 µM (active)
same,AC50,[4],2.71 µM (active) and 2.68 µM (active)
same,AC50,[5],28.6 µM (active)
same,AC50,[8],2.41 µM (active) and 4.8 µM (active)
same,AC50,[12],1.81 µM (active) and 2.46 µM (active)
same,AC50,[13],5.3 µM (active) and 5.4 µM (active)
COP(=S)(OC)Oc1nc(Cl)c(Cl)cc1Cl,outcome,[1],inactive
same,outcome,[3],inactive
same,AC50,[4],20 µM (active)
same,outcome,[5],inactive
same,outcome,[16],inactive
same,outcome,[8],inactive
same,AC50,[12],10000 nM (active)
same,outcome,[18],inactive
COC(=O)N(OC)c1ccccc1COc1ccn(-c2ccc(Cl)cc2)n1,AC50,[1],11.9 µM (active)
same,AC50,[3],2.92 µM (active)
same,AC50,[4],3.97 µM (active)
same,AC50,[5],8.48 µM (active)
same,outcome,[6],inactive
same,AC50,[16],0.912 µM (active)
same,AC50,[8],0.784 µM (active)
same,outcome,[9],inactive
same,AC50,[11],1.26 µM (active)
same,AC50,[12],720 nM (active)
